Screening results from PubChem.
Mito fusion act: blocks mitochondrial division or promotes mitochondrial fusion. S. cerevisiae fusion-defective mutant growth rescue, CellTiterGlo 48 h. Potency, µM (top dose mostly 46.1 µM), hits mostly activators. hit rate 0.23% among 320,000. AID 485298; note: nearly all actives have a fitted effect of over 45% in size
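Yeast fusion mutant, YPEG (non-fermentable carbon), compound, 48 h at 37C non-permissive; CellTiterGlo added, 10 min RT, luminescence read. Rescued growth = division inhibition.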
PLK1 PBD inh: blocks phosphopeptide binding to human PLK1 polo-box domain; Plk1 PBD binding of FITC phosphopeptide, fluorescence polarization; AID 720504; Potency, µM, usual class: inhibitors; P53350; hit rate 2.8% among 360,000; note: series mostly up to about 57 µM; nearly all actives have a fitted effect of over 65% in size
VDR inhibitor: inhibitors of human vitamin D receptor. P11473. VDR-SRC2-3 peptide fluorescence polarization, 2 h. Potency, µM, hits mostly inhibitors. hit rate 0.93% among 400,000
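Fluorescence polarization assay measuring small-molecule disruption of VDR binding to the coregulator peptide SRC2-3. Compounds were pin-transferred (23 nl) into the reagent mix and incubated 2 h at room temperature before reading.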
GLS inhibitor: inhibitors of human glutaminase (GLS). Potency, µM (top dose mostly 45.5 µM), actives largely listed as inhibitors. GLS enzymatic activity, qHTS titration. O94925. hit rate 0.21% among 410,000
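Compounds were pin-transferred onto hKGA, after which L-glutamine (1 mM solution) and a detection mix of glutamate oxidase, HRP and Amplex Red were added. Initial and 30 min RT fluorescence reads were collected.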
GCN5L2 inh: inhibitors of human GCN5L2 histone acetyltransferase. Q92830. GCN5L2 HAT assay, ThioGlo1 CoA-SH fluorescence. Potency, µM (top dose mostly 58.9 µM), usual class: inhibitors. hit rate 0.21% among 390,000
Target sequence (Q92830 whole entry, looked up): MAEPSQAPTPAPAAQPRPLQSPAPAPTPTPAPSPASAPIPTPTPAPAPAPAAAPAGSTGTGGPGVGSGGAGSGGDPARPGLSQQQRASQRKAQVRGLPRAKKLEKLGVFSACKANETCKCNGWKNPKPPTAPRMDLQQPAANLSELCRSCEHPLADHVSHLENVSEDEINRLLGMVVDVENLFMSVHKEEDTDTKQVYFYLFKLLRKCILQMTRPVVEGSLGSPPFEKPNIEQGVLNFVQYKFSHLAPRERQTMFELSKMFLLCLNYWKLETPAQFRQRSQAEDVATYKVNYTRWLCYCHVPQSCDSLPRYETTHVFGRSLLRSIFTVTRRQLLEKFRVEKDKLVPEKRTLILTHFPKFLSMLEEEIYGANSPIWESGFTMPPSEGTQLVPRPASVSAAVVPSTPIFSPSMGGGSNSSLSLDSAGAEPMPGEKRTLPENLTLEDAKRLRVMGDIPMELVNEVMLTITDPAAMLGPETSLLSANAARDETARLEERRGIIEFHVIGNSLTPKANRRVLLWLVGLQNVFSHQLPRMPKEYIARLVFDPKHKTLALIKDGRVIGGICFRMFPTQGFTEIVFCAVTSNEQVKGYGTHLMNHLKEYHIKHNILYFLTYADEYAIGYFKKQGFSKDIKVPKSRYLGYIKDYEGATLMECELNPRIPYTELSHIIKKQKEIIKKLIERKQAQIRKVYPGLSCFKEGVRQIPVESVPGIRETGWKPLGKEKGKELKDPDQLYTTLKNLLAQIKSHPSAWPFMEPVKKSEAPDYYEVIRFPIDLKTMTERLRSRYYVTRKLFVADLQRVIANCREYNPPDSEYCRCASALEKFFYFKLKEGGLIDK
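GCN5L2 (20nM final) in 50mM HEPES, 0.1mM EDTA pH 7.5, 0.01% Tween-20 was preincubated 15 min at room temperature with compound, then given ThioGlo1 (50uM), H3(1-25) peptide (75uM) and acetyl-CoA (70uM); CoA-thiol fluorescence (Ex340/Em540) was read at 0 and 20 min.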
PKM2 activator: increases activity of human pyruvate kinase M2 | P14618 | Potency, µM (titrated, usually from 57.5 µM), usual class: activators | hit rate 0.34% among 260,000 | purified PKM2, Kinase-Glo ATP luminescence, activation; response scale: 0% is enzyme alone, no compound; note: nearly all actives have a fitted effect of over 55% in size
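ATP formation by purified human PK-M2, quantified via coupled luciferase luminescence after 1 h at room temperature with 0.1 mM ADP and 0.5 mM PEP final.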
A number is an active result; n = inactive; u = inconclusive; x = not tested or not shown; [ ] = remark or other dose. Shown are actives, neighbours in structure and some others; about 3.4% of the full set was active somewhere. Calls come from the whole dose curve; as a rule, active = well fitted curve in the direction sought with a large enough effect; inconclusive = small, poorly fitted or top-dose-only effect, or another doubt; inactive = no such curve, though single readings can be large; an effect the other way counts as inactive or inconclusive.

SMILES	Mito fusion act	PLK1 PBD inh	VDR inhibitor	GLS inhibitor	GCN5L2 inh	PKM2 activator
CC(C)NC(=O)C1(C)CCCN1C(=O)c1ccc2c(c1)C(C)(C)CCC2(C)C (stereo unspecified)	x	n	x	n	x	x
C=C1C(=O)[C@]23[C@H](O)[C@H]1CC[C@H]2[C@@]12COC3(O)[C@H](O)[C@@H]1C(C)(C)CC[C@@H]2O	x	x	7.08µM	x	n	x
COCc1cc(S(=O)c2ccc(Cl)cc2)nc(C)n1 (stereo unspecified)	n	5.3µM	50µM	n	n	n
CC(=O)OCC(=O)[C@@]1(O)CCC2C3CC[C@H]4CC(O)CC[C@@]4(C)C3C(=O)C[C@]21C (stereo partly specified)	x	x	n	x	n	x
O=C1C=C(NCc2ccccc2)CCC1	n	n	n	n	n	n
COc1ccccc1NC(=O)NCc1ccccc1F	n	34µM	n	n	n	n
CCn1nnc(NC(=S)NC(=O)c2ccc(-c3cccc(Cl)c3)o2)n1	n	21µM	n	n	n	n
CC(C)(C)NC(=O)C[C@H]1C[C@H](C(=O)N2CCCCC2)[C@@]2(C)c3[nH]c4cc(-c5ccco5)ccc4c3CCN2C1=O	x	23.8µM	u	n	n	x
O=[N+]([O-])c1ccc(-[n+]2ccc3ccccc3c2)c([N+](=O)[O-])c1	n	23.8µM	79.4µM	n	n	x
CC1(C)Cc2cccc(OCC(=O)N3CCN(S(=O)(=O)c4ccc(F)cc4)CC3)c2O1	n	n	n	n	n	n
CCCCC1C2C(=O)N(c3ccccc3)C(=O)C2ON1c1ccccc1 (stereo unspecified)	n	n	n	n	n	n
CCOc1ccc(Br)cc1S(=O)(=O)Nc1cccc(S(=O)(=O)Nc2ccccc2C(=O)O)c1	x	u	n	n	n	x
O=C(Nc1ccc2nc3n(c(=O)c2c1)CCCCC3)c1c(F)ccc([N+](=O)[O-])c1F	n	23.8µM	u	n	n	x
CC(Oc1ccc2ccc(=O)oc2c1)C(=O)NCC1CCC(C(=O)O)CC1 (stereo unspecified)	n	n	n	n	n	n
Cc1ccccc1S(=O)(=O)N1[C@@H](c2ccc(Cl)cc2)C(C(=O)O)=CC[C@H]1c1ccc(Cl)cc1	x	30µM	u	n	u	x
CC(C)C[C@@H](CO)NS(=O)(=O)c1c(F)cccc1F	x	n	n	n	x	x
CSc1ccc(CCNC(=O)C(C)n2nc(C)c3c(C)n(-c4ccccc4)nc3c2=O)cc1 (stereo unspecified)	x	x	n	n	n	x
C=C(C)C(=O)Nc1cccc(C2=NOC3(C2)C[C@H](C(N)=O)N(C(=O)COc2ccc(Cl)cc2)C3)c1 (stereo partly specified)	n	24µM	n	10µM	n	n
O=C(NN1CCOCC1)c1cccc2ccccc12	n	29.9µM	u	u	n	n
CC(=O)c1ccc2c(c1)CC(C)C(=O)N2C (stereo unspecified)	n	n	n	n	n	n
O=C(O)c1cccc(-n2cccc2/C=C2/NC(=O)N(c3ccc(Cl)cc3)C2=O)c1	n	4.7µM	n	n	8.9µM	u
CC1=C(C(=O)Nc2ccccc2)C(c2cccs2)n2nc(SCc3ccccc3)nc2N1 (stereo unspecified)	x	x	n	n	n	x
COc1ccc2nc(NC(=O)c3nc(S(=O)(=O)Cc4ccccc4F)ncc3Cl)sc2c1	x	x	n	n	u	x
COc1cccc(/C=C2/C(=O)NN(c3ccccc3)C2=O)c1	n	5.32µM	u	u	n	x
COc1ccc(NC(=O)Cc2ccc(Cl)c(Cl)c2)cn1	n	n	n	n	n	n
SMILES	Mito fusion act	PLK1 PBD inh	VDR inhibitor	GLS inhibitor	GCN5L2 inh	PKM2 activator
S=c1[nH]nc(C2CCCCC2)n1/N=C/c1c(Cl)cccc1Cl	n	30µM	n	u	n	x
COc1ccc(CNC(=O)[C@H](C)NC(=O)C2CC(=O)N(c3ccc4c(c3)OCO4)C2)cc1 (stereo partly specified)	n	n	n	n	n	x
COc1ccc(-n2nc3c(N4CCC(C(=O)NCCc5ccccc5)CC4)nnc(C)c3c2C)cc1	x	x	n	n	n	x
CCOc1ccc(OCC(=O)Nc2ccc(S(=O)(=O)Nc3cc(C)nc(C)n3)cc2)cc1	n	n	n	n	n	n
Cc1nn(-c2ccccc2)c2[nH]c(=O)c(CNc3ccc(N4CCOCC4)cc3)cc12	n	3µM	n	u	n	n
O=C(Nc1ccccc1)[C@@H]1[C@@H]2C(=O)N(c3ccc(F)cc3)C(=O)[C@@H]2[C@H]2C=CC=NN21	n	n	n	n	n	8.9µM
CC1=NN(c2ccccc2)C(=O)/C1=C\c1ccc(Br)s1	n	4.7µM	n	u	n	n
Fc1cc2nccnc2cc1N1CCSCC1	n	n	n	n	n	n
Cc1ccc(S(=O)(=O)N(CCc2ccccc2)CC(=O)Nc2cc(C)ccc2C)cc1	n	x	n	n	n	x
CC(=O)c1ccc(OCC(=O)N2CCCCC2)cc1	x	x	x	n	x	x
CC(C)(C)C(=O)[C@@H]1[C@@H]2C(=O)N(C3CCCCC3)C(=O)[C@@H]2[C@H]2c3ccccc3C=CN12	n	27µM	n	x	n	n
Cc1ccc(C(=O)Oc2ccc(/C=C3\C(=N)N4N=C(N5CCOCC5)SC4=NC3=O)cc2)cc1	n	27µM	n	n	u	n
CCOc1ccc(Oc2nc(Nc3ccc(C)cc3)nc(N(C)C)n2)nn1	n	21µM	n	n	n	n
COc1cc(C=C2C(=O)OC(c3ccccc3)OC2=O)cc(Br)c1O (stereo unspecified)	n	u	n	n	n	n
O=C(Cc1csc(N2CCOCC2)n1)N/N=C/c1ccc(O)c(O)c1O	n	10.6µM	n	u	n	u
Nc1nc(O)c(N=Nc2ccc(S(N)(=O)=O)cc2)c(=O)[nH]1	n	n	n	n	n	x
Cn1c(N)c(C#N)c2c(c1=S)COC(C)(C)C2	n	n	n	n	n	n
Cc1ccc(CN(C(=O)c2ccc([N+](=O)[O-])cc2)C2CCS(=O)(=O)C2)o1 (stereo unspecified)	n	3.77µM	u	u	n	n
Cc1nc(-c2ccc(S(=O)(=O)N3CCN(c4cccc(C)c4C)CC3)cc2)co1	n	24µM	u	n	n	x
Nc1nnnn1/N=C/c1cc(Cl)ccc1O	n	u	n	n	n	x
CN(C)c1ccc(CNS(=O)(=O)c2csc(C(N)=O)c2)cc1	n	n	n	u	n	x
C=C(C)C(=O)Nc1cccc(C2=NOC3(C2)C[C@@H](C(N)=O)N(C(=O)c2ccc(Cl)cc2)C3)c1 (stereo partly specified)	n	24µM	n	10µM	n	n
Cc1cccc(C(C)C)c1NC(=O)C1CCCN1S(=O)(=O)c1cccc2nsnc12 (stereo unspecified)	x	x	n	n	n	x
Cc1nc(C#N)c(N/N=C/c2c(F)cccc2Cl)o1	n	n	79µM	n	n	n
